The values below come from ChEMBL document CHEMBL4513216, “Probing the Open Global Health Chemical Diversity Library for Multistage-Active Starting Points for Next-Generation Antimalarials” (ACS Infect Dis, 2020).

SMILES strings stand for the structures. Hit rate of the full screen: of about 69,000 compounds, about 8,600 (12%) showed an effect of 50% or more. This is one part of a sample in which strong results are shown more often than they occur.

This assay concerns Plasmodium berghei. Nature of the assay: Screen against P. berghei liver stage (PbLuc), transformed with Luciferase, at 10uM. In kind it is functional, HepG2. As to conditions: tested at 10 uM.
Take `O=C(CC1C=CCC1)N1CCc2ncnc(NCc3ccon3)c2CC1` (stereo unspecified): the INHIBITION came out at 34.5%.

As for `CC(Cn1cccn1)C(=O)N1CCCN(Cc2cscn2)CC1` (stereo unspecified), the INHIBITION turned out to be -0.29%.

Take `CN1CCCC1c1ccc(C(=O)N2CCc3ccccc3C2)s1` (stereo unspecified): the INHIBITION came out at 66.9%.

Consider `CCN(C)C(=O)c1ccnn1-c1ccc2ccccn12`, for which the INHIBITION is 51.2%.

On to `CN1CCN(S(=O)(=O)c2ccc(Sc3nccn3C)nc2)CC1`, for which the INHIBITION was 46.1%.

Turning to `c1cncc(COC[C@@H]2CCC[C@@]23CNCCO3)c1`, the INHIBITION was 24%.

For `CCC[C@@H]1CN(c2ncnc3ccsc23)C[C@H]1NS(C)(=O)=O`, the INHIBITION amounted to -3.58%.

In the case of `Cc1noc([C@H]2CC[C@@H]3[C@@H](CCN3S(=O)(=O)C3CC3)O2)n1`, the INHIBITION came to -6.23%.

As for `CCCn1nc2c(cc1=O)CN(C(C)C(=O)Nc1nccs1)CC2` (stereo unspecified), the INHIBITION was found to be 29.4%.

Take `Cn1cc(CN2CCC(F)(F)C3(CCN(c4cccnc4)C3)C2)cn1` (stereo unspecified): the INHIBITION worked out at 15.4%.

As to `Fc1ccccc1OCCN1CCCCC1Cn1cncn1` (stereo unspecified), the INHIBITION turned out to be -29.1%.

As to `O=C(NCc1nn(-c2ccccc2)c2c1CCC2)N1CCCC(O)C1` (stereo unspecified), the INHIBITION is recorded as -49.4%.

For `CN(CC1CCOC1)S(=O)(=O)c1cccc(C(=O)N2CCOCC2)c1` (stereo unspecified), the INHIBITION is 1.19%.

As for `CCN1CCN(c2ccccc2NC(=O)N(C)C2CCSC2)CC1` (stereo unspecified), the INHIBITION came out at 74.9%.

For `O=S(=O)(NCc1ccccc1)N1CCN(c2ncccn2)CC1`, the INHIBITION worked out at 31%.

Consider `Cc1cn2c(n1)CCC(NS(=O)(=O)c1sc(C)nc1C)C2` (stereo unspecified), for which the INHIBITION is 21.5%.

In the case of `O=C1OCCN1C1CCN(Cc2cc3n(n2)CCCNC3)CC1`, the INHIBITION was -78.3%.

With `CCN1CCOC(CNCc2cccc(OCc3ccccn3)c2)C1` (stereo unspecified), the INHIBITION was -62.8%.

For `CCO[C@H]1CN(C)C[C@@H]1NC(=O)c1cc(C)nc2c(C)c(C)ccc12`, the INHIBITION was 35%.

Take `CCc1nc(CN2CCN(C(=O)c3csnn3)CC2)cs1`: the INHIBITION stood at 10.2%.

Regarding `COc1ccc(CNc2nc(C3CC3)no2)cc1OC`, the INHIBITION is reported as 25.6%.

Regarding `COc1cccc(OCC(=O)NS(=O)(=O)c2ccc(Br)s2)c1`, the INHIBITION was 17.5%.

On to `O=C(NCc1ccccn1)[C@H]1COC[C@H]2CN(c3ncccn3)C[C@H]21`, for which the INHIBITION amounted to 41%.

Regarding `CCC(Nc1ccc(Oc2ccccc2OC)cc1)C(N)=O` (stereo unspecified), the INHIBITION was found to be -34.1%.

As for `Cc1ccc(-n2cccn2)cc1S(=O)(=O)N1C[C@H]2CC[C@@H](C1)N(C)C2`, the INHIBITION came to 48.1%.

With `CC[C@@H](Cn1ncc2ccccc2c1=O)NC(=O)c1cnc(C)cn1`, the INHIBITION is -20.6%.

Consider `Cc1nc(CN2CC3(CCN(c4nccs4)C3)CC2=O)cs1` (stereo unspecified), for which the INHIBITION worked out at -3.52%.

Take `CSCCNC(=O)c1ccc(OC2CCN(CC(C)(C)C)CC2)c(Cl)c1`: the INHIBITION is given as 52.4%.

On to `COCCOc1ncccc1C(=O)N1CCCCC1c1nccs1` (stereo unspecified), for which the INHIBITION is -38.7%.

`Cc1c(C)n(CC(O)CN2CCC(C)CC2)c2c(Cl)cccc12` (stereo unspecified): the INHIBITION came out at 37.3%.

On to `COc1ccc(C(=O)Nc2cc(CC(C)C)nn2C)cc1`, for which the INHIBITION is 22.3%.

Consider `Cc1nc(CN2CCC(c3nc4ccccc4n3C)CC2)co1`, for which the INHIBITION came to 42.3%.

As to `COCCC(=O)N1CCC2(COCc3cnc(NCC4CC4)nc32)C1` (stereo unspecified), the INHIBITION is recorded as 61.5%.

Take `CCn1nc(C)c(C(=O)N2C[C@@H](CN(C)CCOC)[C@@H](CO)C2)c1C`: the INHIBITION was 20%.

For the molecule `CN(Cc1ccsc1)C(=O)CN1CCCC(Cn2cncn2)C1` (stereo unspecified), the INHIBITION turned out to be 17.5%.

Turning to `CCc1nc(CN(CC(N)=O)C(C)C)cs1`, the INHIBITION is reported as 22.5%.

With `O=C(c1ccoc1)N(Cc1cccnc1)C1CC1`, the INHIBITION is 17.1%.

As for `Nc1nc2nc(C3CCCN(C(=O)c4cnccn4)C3)ccc2s1` (stereo unspecified), the INHIBITION stood at 26.8%.

Consider `COc1ccc(OC)c(C2CCN(C(=O)C3CCN(C(C)C)CC3)C2)c1` (stereo unspecified), for which the INHIBITION worked out at 53.3%.

On to `Cc1oc(-c2ccsc2)nc1CN1CC[C@@H]2CCCC[C@H]2C1`, for which the INHIBITION is recorded as 28.4%.

Turning to `COCCc1noc(CN2CC(n3nc(C)cc3C)C2)n1`, the INHIBITION is -57.4%.

In the case of `NC(=O)C1CCN(C(=O)CCCc2nnc(-c3ccccc3)o2)C1` (stereo unspecified), the INHIBITION is on record as 14.4%.

`c1ccc(OCc2n[nH]c3c2CN(Cc2cccs2)C3)nc1`: the INHIBITION is -0.804%.

Consider `CC(C)(O)CCc1cccc(C(=O)N2CCC[C@H]2CN2CCCC2)c1`, for which the INHIBITION is listed as 1.56%.

With `Clc1ccc2nncc(N3CCCCC3)c2c1`, the INHIBITION is given as -0.991%.

Regarding `COCCn1cncc1CN1CCCC(C(=O)Cc2ccccc2)C1` (stereo unspecified), the INHIBITION amounted to 20.5%.

Turning to `COc1ccc(COCC(O)CNC(=O)c2ccc(C#N)cc2)cc1` (stereo unspecified), the INHIBITION is given as 46.2%.

With `Cc1nc2ccccc2c(=O)n1CCCC(=O)N1CCNC(=O)CC1`, the INHIBITION is listed as 4.37%.

Take `Cc1cnccc1N1CCN(c2nccc(CCC(F)(F)F)n2)CC1`: the INHIBITION worked out at 83.2%.

With `CCOCCN1C[C@@H]2CCCO[C@@H]2[C@H](NC(=O)c2cnoc2C)C1`, the INHIBITION is listed as 32.1%.

In the case of `Cc1c(Br)c(C(=O)NC(C)c2ccccc2)nn1C` (stereo unspecified), the INHIBITION was -38.2%.

Turning to `CC(NC(=O)NCCNc1ncccn1)c1cccs1` (stereo unspecified), the INHIBITION stood at 56.6%.

With `CC(=O)N1CCC(N[C@@H]2CC[C@@H]2NS(=O)(=O)c2cccnc2)CC1`, the INHIBITION was 46.9%.

Regarding `COc1ccccc1OCCNc1snc(Cl)c1C#N`, the INHIBITION was determined as 68.1%.

`CCOCCNC(=O)C(CCSC)NC(=O)c1ccc2ccccc2n1` (stereo unspecified): the INHIBITION came out at 60.8%.

As to `CN(CC1COc2ccccc2O1)C(=O)C1=NN(C)C(=O)CC1` (stereo unspecified), the INHIBITION is reported as 25.7%.

`CS(=O)(=O)N1C[C@H]2CC[C@@H](C1)N(C(=O)Cn1nc3ccccc3n1)C2`: the INHIBITION was 21.7%.

For the molecule `c1ccc2c(c1)CC(n1ccnc1-c1cc3n(n1)CCNC3)CO2` (stereo unspecified), the INHIBITION is recorded as 43.9%.

On to `Cc1noc([C@@H]2CC[C@@H]3[C@@H](CCN3c3nnc(C)s3)O2)n1`, for which the INHIBITION came to 50.4%.

For the molecule `COCCC1(C(=O)O)CCCN(C(=O)c2cc(Cl)ccc2F)C1` (stereo unspecified), the INHIBITION is listed as 58.8%.

`O=C(CCn1ccc2ccc(Br)cc21)NCc1ccc(C(=O)O)cc1`: the INHIBITION is 15.1%.

Take `O=C(c1ncoc1C1CC1)N1CCN(CCOc2ccccc2)CC1`: the INHIBITION was determined as 26.7%.

With `CCc1cnc2c(c1Nc1ccc(C)c(F)c1)c(=O)n(C)c(=O)n2C`, the INHIBITION came to 53.1%.

`COc1ccc(NC(=O)C2OC(c3cccs3)=NN2C(C)=O)cc1OC` (stereo unspecified): the INHIBITION is on record as 14.5%.

For the molecule `Cc1nc(CN2CCCCC2CCc2cccs2)co1` (stereo unspecified), the INHIBITION is listed as 24.9%.

For the molecule `COc1c(CNCc2ccc(C(=O)N(C)C(C)C)cc2)c(C)nn1C`, the INHIBITION is given as 88.5%.

For `Cc1ccc(N2CC[C@H]3O[C@@H](C(=O)N4CCCO4)CC[C@H]32)nn1`, the INHIBITION is recorded as 92.1%.

With `O=C(Nc1cc(C(F)(F)F)c[nH]c1=O)N1CCSCC1`, the INHIBITION is -43.6%.

In the case of `Cc1ccc(CN2C[C@@H]3CN(c4ncc(F)cn4)C[C@@H]3C2)cc1`, the INHIBITION was 46.7%.

As for `CN1CSC[C@H]1C(=O)N1CCC(CCc2ccccc2)CC1`, the INHIBITION is listed as -29%.

Consider `CN(C)CCN1CCC2(CCN(C(=O)c3cccc(F)c3)CC2)C1=O`, for which the INHIBITION came to 0.112%.
